Assay results published in PubChem BioAssay AID588342 (National Center for Advancing Translational Sciences (NCATS), 2011).
The campaign covered roughly 360,000 compounds. About 25,000 (6.9%) were called active. Inconclusive results (about 9%) are left out. The call rests on the fitted dose curve; in most records, active means well fitted inhibition curve with a large enough effect; inconclusive means small, poorly fitted or top-dose-only effect; inactive means flat fitted curve, though single readings scatter. For the sample, actives were picked, then their nearest neighbours and some compounds at random.

biological target: Luciferin 4-monooxygenase (Photinus pyralis) (UniProt P08659); test: qHTS profiling assay for firefly luciferase inhibitor/activator using purifed enzyme and Km concentrations of substrates (counterscreen for miR-21 project); conditions: purified FLuc, luminescence inhibition; series mostly up to 57.5 µM; activity change, negative = inhibition: at the top concentration; further: nearly all actives have a fitted effect of over 55% in size;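 on activity change, negative = inhibition: plate controls were vehicle for no effect and reference inhibitor for full effect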
Sequence (P08659 whole entry, looked up): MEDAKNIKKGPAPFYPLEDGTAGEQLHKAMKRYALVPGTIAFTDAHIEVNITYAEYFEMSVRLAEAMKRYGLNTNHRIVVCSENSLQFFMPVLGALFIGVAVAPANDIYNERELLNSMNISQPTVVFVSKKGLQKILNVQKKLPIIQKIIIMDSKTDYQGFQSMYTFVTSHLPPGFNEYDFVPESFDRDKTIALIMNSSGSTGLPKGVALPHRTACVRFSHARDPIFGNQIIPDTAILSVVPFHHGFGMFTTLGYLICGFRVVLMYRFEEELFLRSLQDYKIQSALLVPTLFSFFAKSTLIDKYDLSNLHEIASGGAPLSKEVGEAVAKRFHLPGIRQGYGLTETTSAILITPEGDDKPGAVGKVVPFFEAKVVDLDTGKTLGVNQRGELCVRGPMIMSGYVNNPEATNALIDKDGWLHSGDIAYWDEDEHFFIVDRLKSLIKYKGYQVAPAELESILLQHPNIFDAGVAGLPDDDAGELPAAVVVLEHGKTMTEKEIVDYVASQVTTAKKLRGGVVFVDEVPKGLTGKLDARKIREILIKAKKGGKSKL
Procedure, shortened: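 Purified P. pyralis luciferase (10nM final) with 10uM D-luciferin and 10uM ATP (Km levels) in 50mM Tris acetate pH 7.5, 10mM Mg acetate, 0.01% Tween-20, 0.05% BSA; qHTS 6-point titration, ~60 µM downward; luminescence read.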
Potency means the concentration at half of the fitted maximal effect.

Row | Compound | activity change, negative = inhibition | Potency
1 | O=C(CSc1nnc(SCc2ccc(F)cc2)s1)Nc1ccc(C(=O)O)cc1 | – | 5.36 µM (active)
2 | Cc1ccc2cc3cc(C(=O)N4CCCCCC4)oc3nc2c1 | – | 2.69 µM (active)
3 | COc1ccc(OC)c(CNC(=O)Cn2nc(C)c3c(C)n(-c4ccccc4)nc3c2=O)c1 | -2.53% (inactive) | –
4 | CCn1ncc(C2=NOC(C(=O)Nc3ccccc3C(=O)OC)C2)c1C (stereo unspecified) | -0.901% (inactive) | –
5 | COc1ccccc1OCc1nc2ccccc2s1 | – | 0.601 µM (active)
6 | Cc1nnc(N(Cc2ccco2)C(=O)c2ccno2)s1 | -14.6% (inactive) | –
7 | O=c1n(Cc2cccc(C(F)(F)F)c2)c2ccccc2c2nc(-c3ccccc3)nn12 | 4.37% (inactive) | –
8 | Cc1ccccc1OCc1ccc(-c2nc(C#N)c(N3CCCCC3)o2)o1 | 3.38% (inactive) | –
9 | Cc1cccc(N2CCN(C(=O)c3oc(=O)c4ccccc4c3-c3ccccc3)CC2)c1C | -0.455% (inactive) | –
10 | O=C(NCCCO)C(=O)Nc1c2c(nn1-c1ccccc1)CSC2 | -8.71% (inactive) | –
11 | COc1ccc(CC(=O)N2CC(=O)Nc3ccc(Br)cc3C2c2ccc(F)cc2)cc1OC (stereo unspecified) | 0.675% (inactive) | –
12 | COc1ccc(/C=N/Nc2nc(-c3ccc(C)cc3)c(C#N)c(=O)[nH]2)cc1 | 2.09% (inactive) | –
13 | COc1cc(C(=O)N(Cc2ccc(C(C)C)cc2)C2CCS(=O)(=O)C2)cc(OC)c1OC (stereo unspecified) | -0.151% (inactive) | –
14 | C/C(=N\NC(=O)c1cccnc1)c1ccc(-c2ccccc2)cc1 | 0.0468% (inactive) | –
15 | O=C(CCS(=O)(=O)Cc1ccccc1)Nc1ccc2c(c1)OCCO2 | -1.15% (inactive) | –
16 | C[C@H](NC(=O)c1ccccc1Cl)C(=O)OCC(=O)N1CCN(c2ccccc2)CC1 | 1.68% (inactive) | –
17 | CCc1nn(CCCC(=O)NCc2ccccc2OC)c(=O)c2cc3occc3n12 | 1.41% (inactive) | –
18 | Cc1ccsc1/C=N/n1c(=S)[nH]nc(C)c1=O | 3.07% (inactive) | –
19 | O=c1[nH]c2cccnc2n1-c1ccc([N+](=O)[O-])cc1 | -0.226% (inactive) | –
20 | COc1ccc(C(C)(C)C)cc1NC(=O)CCN1C(=O)C2CCCCC2C1=O (stereo unspecified) | 4.4% (inactive) | –
21 | COc1ccccc1-c1noc(CSc2nnc(-c3ccccc3)n2-c2ccc(C)c(C)c2)n1 | -0.724% (inactive) | –
22 | C/C=C/C=C/C(=O)O | 3.4% (inactive) | –
23 | OCC1(Cc2ccccc2)CCN(Cc2cc3ccccc3o2)CC1 | 3.73% (inactive) | –
24 | O=C(CN1CCN(C(=O)C2CCCO2)CC1)Nc1c(Cl)cccc1Cl (stereo unspecified) | 1.65% (inactive) | –
25 | COc1ccccc1CNC(=O)CCCn1c(=O)c2ccccc2n(CC(=O)Nc2ccc(C)cc2Cl)c1=O | 1.77% (inactive) | –
26 | Nc1c(C(=O)OCC(=O)Nc2ccc(OC(F)F)cc2)[nH]c(=O)[nH]c1=O | -1.54% (inactive) | –

Row | Compound | activity change, negative = inhibition | Potency
27 | CCOc1ccc(N/C=C/C(=O)c2ccccc2)cc1 | – | 0.269 µM (active)
28 | CN(CC(=O)NCCc1ccc(F)cc1)CC(=O)Nc1ccc(F)c(F)c1F | 2.43% (inactive) | –
29 | Cc1ccc(C)c(NC(=O)CSC2=Nc3ccccc3N=C(c3ccc(F)cc3)C2)c1 | -5.62% (inactive) | –
30 | CCOc1ccc(C(=O)Nc2cccc(-c3ccc4nncn4n3)c2)cc1 | – | 8.49 µM (active)
31 | O=C(COc1ccccc1Cl)Nc1ccccc1C(=O)NC1CC1 | -17.7% (inactive) | –
32 | COc1ccccc1CNc1nccn(-c2ccc(F)cc2)c1=O | -2.26% (inactive) | –
33 | O=C(OCc1ccc(Br)cc1)c1cccc(-c2nnc(-c3ccccc3)o2)c1 | -4.27% (inactive) | –
34 | COC(=O)c1scc(-c2ccccc2)c1S(=O)(=O)Nc1ccccc1 | -4.51% (inactive) | –
35 | COC(=O)COc1ccc2c(c1C)O/C(=C\c1ccco1)C2=O | – | 2.13 µM (active)
36 | O=C(OCCN1C(=O)c2ccccc2C1=O)Oc1ccccc1 | -4.77% (inactive) | –
37 | Cc1ccc(C)c(N2CCN(C(=O)CCc3nc4ccccc4[nH]3)CC2)c1 | 0.47% (inactive) | –
38 | Cc1cc(C)c(/C=C/c2onc(C)c2S(=O)(=O)N2CCC(C(=O)Nc3ccc(Cl)cc3C)CC2)c(C)c1 | -0.359% (inactive) | –
39 | CCC(C(=O)Nc1cccc(Cl)c1C)n1nc(-c2ccc(C)cc2)ccc1=O (stereo unspecified) | 3.5% (inactive) | –
40 | CN(C)S(=O)(=O)N1CCC(Oc2cccc(C(=O)NCCCC3CCCC3)c2)CC1 | – | 16.9 µM (active)
41 | CCc1cccc(NC(=O)COC(=O)c2cc(=O)c3ccccc3o2)c1 | -8.14% (inactive) | –
42 | O=C(Cn1nc(Cc2cccnc2)c2ccccc2c1=O)N1CCN(c2ccccc2F)CC1 | -2.35% (inactive) | –
43 | Cc1ccc2cccc(NC(=O)c3ccc(OC(C)C)cc3)c2n1 | -6.74% (inactive) | –
44 | COc1ccc(C2=CC(c3ccccc3Cl)n3nc(-c4ccc(Cl)cc4)nc3N2)cc1 (stereo unspecified) | -4.89% (inactive) | –
45 | CCc1ccc(CNC(=O)C2CCCN(c3nc4ccccc4o3)C2)cc1 (stereo unspecified) | 3.01% (inactive) | –
46 | COc1ccc(N2CCN(C(=O)CSc3nnc4ncccn34)CC2)cc1 | 2.29% (inactive) | –
47 | Nc1nc(SCC(=O)NCCN2CCOCC2)nc2sc3c(c12)CCC3 | -15.9% (inactive) | –
48 | O=C(NCC1CCCO1)c1cc2c([nH]c3ccccc32)c(-c2ccc(F)cc2)n1 (stereo unspecified) | 2.88% (inactive) | –
49 | COc1ccc(CCNS(=O)(=O)c2cc(-c3cc(C)no3)ccc2C)cc1OC | -2.49% (inactive) | –
50 | Cc1cccc(NC(=O)NC(=S)NC(=O)c2ccccc2)c1 | – | 19 µM (active)
51 | Cc1ccc(Nc2nc(N)nc(CSc3nnc(C)s3)n2)cc1 | – | 10.7 µM (active)
